This is part of a sample that, as a whole, favours compounds with a hit. Of some 83,000 tested, about 20% had one in any assay.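 Growth was measured after 48 h exposure to one concentration of compound in 96-well plates. Values under 10 count as active.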 A number with no mark means an inactive call. Activity calls are given as the source filed them.

Among the test systems are SR leukemia; RPMI-8226 leukemia; OVCAR-8 ovarian; OVCAR-5 ovarian; OVCAR-4 ovarian; SK-OV-3 ovarian; IGROV1 ovarian; OVCAR-3 ovarian; NCI/ADR-RES ovarian; T-47D breast; BT-549 breast; MDA-MB-435 melanoma; MCF7 breast; HCC-2998 colon; KM12 colon; MDA-MB-468 breast; HCT-116 colon; HS 578T breast; SW-620 colon.
What all share (experiment): NCI-60 one-dose screen, 48 h (100 = growth as untreated, 0 = no growth, -100 = all killed)
Settings in all cases: 10 µM unless noted

Regarding `CC(=O)Oc1ccccc1C(=O)[Se]CC(=O)Nc1cccc(C(F)(F)F)c1`, the growth with SR leukemia was 31.2%; in the assay on RPMI-8226 leukemia, 35.6%; in the assay with OVCAR-8 ovarian, -46.6% (active); in the assay with OVCAR-5 ovarian, -30.9% (active); in the assay on OVCAR-4 ovarian it was 39.6%; in the assay on SK-OV-3 ovarian it was 0.121% (active). Further, the growth with IGROV1 ovarian is -64.9% (active); with OVCAR-3 ovarian, -12% (active); in the assay on NCI/ADR-RES ovarian, -63.8% (active); in the assay with T-47D breast, 56.5%; with BT-549 breast, -91% (active); with MDA-MB-435 melanoma, -29.7% (active). The growth in the assay on MCF7 breast was 3.36% (active); with HCC-2998 colon, 60%; in the assay on KM12 colon, 25.3%; in the assay on MDA-MB-468 breast it was -88.8% (active).
`O=C(N/N=C/c1ccc(-c2ccc(O)cc2)s1)c1[nH]c2ccc(Br)cc2c1-c1ccccc1`: the growth is -22.4% (active) in the assay with SR leukemia; -8.25% (active) in the assay on RPMI-8226 leukemia; 25.1% with OVCAR-8 ovarian; 18.7% in the assay on OVCAR-5 ovarian; 20.3% with OVCAR-4 ovarian; 31.6% in the assay with SK-OV-3 ovarian. Also, the growth with IGROV1 ovarian is 12.9%; in the assay on OVCAR-3 ovarian, 21.4%; in the assay with NCI/ADR-RES ovarian, -27.4% (active); in the assay with T-47D breast, 12.4%; in the assay with BT-549 breast, -12.1% (active); in the assay with MDA-MB-435 melanoma, 2.37% (active). The growth is 6.81% (active) with MCF7 breast; 1.35% (active) in the assay on HCT-116 colon; 7.81% (active) in the assay on HCC-2998 colon; 7.71% (active) in the assay on KM12 colon; 5.96% (active) with MDA-MB-468 breast.
Turning to `O=C(O)c1cccc(-c2ccc(/C=N/NC(=O)c3[nH]c4ccc(Br)cc4c3-c3ccccc3)o2)c1`, the growth was 21.1% in the assay with SR leukemia; 96.5% with RPMI-8226 leukemia; 66.4% with OVCAR-8 ovarian; 107% in the assay on OVCAR-5 ovarian; 73% in the assay with OVCAR-4 ovarian; 110% in the assay with SK-OV-3 ovarian. The growth is 85% in the assay with IGROV1 ovarian; 17.1% in the assay with OVCAR-3 ovarian; 73.7% in the assay with NCI/ADR-RES ovarian; 55.3% with T-47D breast; 34.7% in the assay with BT-549 breast; 43.9% in the assay with MDA-MB-435 melanoma. Also, the growth in the assay on MCF7 breast is 53.1%; in the assay on HCT-116 colon, 66.2%; in the assay on HCC-2998 colon it was 84.8%; in the assay with KM12 colon, 79.3%; in the assay with MDA-MB-468 breast, -12.6% (active).
In the case of `N#Cc1c(-c2ccc(Br)cc2)nc2n[nH]c(-c3ccc(Br)cc3)c2c1-c1ccc(C(F)(F)F)cc1`, the growth in the assay on SR leukemia is -11.6% (active); in the assay on RPMI-8226 leukemia, 0.725% (active); in the assay with OVCAR-8 ovarian it was 40.4%; in the assay with OVCAR-5 ovarian, 47.7%; with OVCAR-4 ovarian, 11.8%; in the assay with SK-OV-3 ovarian it was 21.8%. Besides, the growth is 6.15% (active) with IGROV1 ovarian; 10.7% in the assay with OVCAR-3 ovarian; 23.7% with NCI/ADR-RES ovarian; 3.49% (active) in the assay with T-47D breast; 11.3% with BT-549 breast; 3.09% (active) with MDA-MB-435 melanoma. Besides, the growth in the assay with MCF7 breast is 5.3% (active); with HCT-116 colon, 6.76% (active); in the assay on HCC-2998 colon, 21.8%; with KM12 colon it was 10.9%; with MDA-MB-468 breast it was -4.16% (active).
As to `CC(C)c1ccc2c(N)c(C(=O)Nc3ccc(C(F)(F)F)cn3)sc2n1`, the growth in the assay on SR leukemia is 41.9%; in the assay on RPMI-8226 leukemia, 37.9%; with OVCAR-8 ovarian, 63.8%; with OVCAR-5 ovarian it was 89.9%; in the assay with OVCAR-4 ovarian it was 32.4%; with SK-OV-3 ovarian, 83.9%. In addition, the growth is 81.2% with IGROV1 ovarian; 83% in the assay on OVCAR-3 ovarian; 42.1% in the assay on BT-549 breast; 54.8% in the assay with MDA-MB-435 melanoma; 36.9% in the assay with MCF7 breast; 47.3% in the assay on HCT-116 colon. The growth in the assay with HCC-2998 colon was 96.1%; in the assay with KM12 colon, 57%; in the assay on MDA-MB-468 breast, 14.8%.
For `CNC(=O)c1cc(Oc2ccc3nc(NC(=O)Nc4cccc(OC(F)(F)F)c4)sc3c2)ccn1`, the growth is 37.3% in the assay on SR leukemia; 51.7% with RPMI-8226 leukemia; 6.11% (active) in the assay on OVCAR-8 ovarian; 50.6% with OVCAR-5 ovarian; 30.8% with OVCAR-4 ovarian; -30.7% (active) in the assay with SK-OV-3 ovarian. For the same compound, the growth with IGROV1 ovarian was 28.4%; with OVCAR-3 ovarian it was 46.2%; in the assay on T-47D breast it was 47.4%; in the assay with BT-549 breast it was 0.174% (active); in the assay with MDA-MB-435 melanoma it was 53.9%; with MCF7 breast, 39.2%. Also, the growth in the assay with HCT-116 colon was 17.2%; in the assay on HCC-2998 colon, 46.8%; in the assay with KM12 colon it was 53.1%; in the assay with MDA-MB-468 breast, 1.5% (active).
Turning to `C=C1CC[C@@H]2[C@]3(C)COC(c4cn[nH]c4-c4ccc(C)cc4)O[C@@H]3CC[C@@]2(C)[C@@H]1C/C=C1/C(=O)OCC1O` (stereo not given in full), the growth in the assay on SR leukemia was -25% (active); in the assay on RPMI-8226 leukemia it was -25.2% (active); in the assay with OVCAR-8 ovarian it was -21.7% (active); in the assay on OVCAR-5 ovarian it was 20.4%; in the assay on OVCAR-4 ovarian it was 31.9%; in the assay on SK-OV-3 ovarian it was 79.9%. Moreover, the growth with IGROV1 ovarian is 24%; with OVCAR-3 ovarian it was -23.1% (active); in the assay on NCI/ADR-RES ovarian, -41.8% (active); with BT-549 breast it was -30.5% (active); with MDA-MB-435 melanoma, -16.6% (active); in the assay on MCF7 breast, 8.74% (active). In addition, the growth in the assay on HCT-116 colon was -68.5% (active); with HCC-2998 colon, 2.89% (active); in the assay with KM12 colon it was 39.3%; in the assay with MDA-MB-468 breast it was -49.3% (active).
As to `CC(C)C(C(=O)O)n1c(O)c(/C=C2/C=c3cc4c(cc3=NC2=O)OCO4)sc1=S` (stereo not given), the growth was 90.5% in the assay with SR leukemia; 109% in the assay on RPMI-8226 leukemia; 105% in the assay on OVCAR-8 ovarian; 110% with OVCAR-5 ovarian; 129% with SK-OV-3 ovarian; 109% with IGROV1 ovarian. Also, the growth in the assay with OVCAR-3 ovarian is 107%; with HS 578T breast it was 99.8%; in the assay on NCI/ADR-RES ovarian, 98.2%; in the assay with T-47D breast, 103%; with BT-549 breast, 111%; with MDA-MB-435 melanoma it was 107%. For the same compound, the growth with SW-620 colon was 108%; with MCF7 breast, 90.4%; in the assay with HCT-116 colon, 108%; with HCC-2998 colon it was 110%; with KM12 colon, 103%; with MDA-MB-468 breast, 101%.
With `Cn1cc(-c2cc3nc(-c4c[nH]c5ccc(Br)cc45)cc(N)n3n2)c2ccccc21`, the growth in the assay with SR leukemia was 2.66% (active); with RPMI-8226 leukemia it was -10.1% (active); with OVCAR-8 ovarian, -85.1% (active); in the assay on OVCAR-5 ovarian it was -86.1% (active); with SK-OV-3 ovarian, -66.5% (active); in the assay with IGROV1 ovarian, -57.2% (active). For the same compound, the growth in the assay with OVCAR-3 ovarian was -40% (active); in the assay on HS 578T breast it was -22.5% (active); with NCI/ADR-RES ovarian, -32.8% (active); with T-47D breast, -60.8% (active); with BT-549 breast it was -63.6% (active); in the assay on MDA-MB-435 melanoma, -88.6% (active). Moreover, the growth with SW-620 colon is -63.5% (active); in the assay on MCF7 breast, -87.2% (active); with HCT-116 colon, -90.6% (active); with HCC-2998 colon it was -82.4% (active); in the assay on KM12 colon, -83% (active); in the assay on MDA-MB-468 breast, -70.3% (active).

(Values after PubChem BioAssay (NCI).)
